An excerpt weighted towards active compounds, which were near 10% of everything screened.
JMJD2A Tudor inh: inhibitors of human JMJD2A Tudor domain; AlphaScreen JMJD2A-Tudor / H3K4me3 peptide binding; Potency, µM (top dose mostly 114 µM), inactives show top-dose activity change, negative = inhibition, most hits filed as inhibitors; 390,000 tested, 4.4% active; AID 504339; further: on the % scale 0 is the no-effect control and ±100 the full control effect; nearly all actives have a fitted effect of over 50% in size
GLS inhibitor: inhibitors of human glutaminase (GLS); O94925; GLS enzymatic activity, qHTS titration; Potency, µM (top dose mostly 45.5 µM), for the others: at the top dose activity change, negative = inhibition, most hits filed as inhibitors; 410,000 tested, 0.21% active; AID 624170; further: on the % scale 0 is the no-effect control and ±100 the full control effect
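Human kidney-isoform GLS in 45 mM KH2PO4 pH 8.2, 0.02% Tween-20, with compound, started with 1mM L-Glutamine (added stock). Glutamate oxidase/HRP/Amplex red coupled fluorescence read at start and after 30 min at RT.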
G9a block: G9a (human) methyltransferase inhibition; Q96KQ7; G9a H3K9 monomethylation, AlphaScreen, 2 h; Potency, µM (highest dose often 102 µM), inactives show top-dose activity, negative = inhibition, most hits filed as inhibitors; 350,000 tested, 8.8% active; further: on the % scale 0 is the no-effect control and ±100 the full control effect; nearly all actives have a fitted effect of over 75% in size
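Chemiluminescent proximity detection of H3K9 monomethylation, read after 10 min bead incubation in the dark. Reaction: 20 nM G9a, 500 nM biotin-H3K9 peptide, 20 uM SAM cofactor, 2 h, room temperature, following 15 min enzyme-compound preincubation.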
BAZ2B block: inhibitors of human BAZ2B bromodomain | Potency, µM (doses to about 114 µM), without a hit: at the highest dose activity change, negative = inhibition, most hits filed as inhibitors | AlphaScreen BAZ2B-H3K14Ac peptide displacement | 360,000 tested, 4.4% active; further: on the % scale 0 is the no-effect control and ±100 the full control effect; nearly all actives have a fitted effect of over 60% in size
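AlphaScreen displacement of biotin-H3(5-23)K14Ac peptide (50 nM final) from BAZ2B (50 nM final) in PBS pH 7.4, 0.01% Tween-20; complex preformed 30 min RT, then compounds (top 110 uM) 30 min RT, beads 20 min dark.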
HP1b binding inh: blocks HP1-beta chromodomain binding to methylated histone tails; 390,000 tested, 0.56% active; AID 540317; AlphaScreen HP1-beta / biotin-H3K9me3 peptide binding; P83916; Potency, µM (titrated, usually from 114 µM), for the others: top-dose activity change, negative = inhibition, hits mostly inhibitors; further: nearly all actives have a fitted effect of over 70% in size
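Compound inhibition of the preformed complex between 50 nM HP1-beta and 50 nM biotinylated H3K9me3 peptide was read by AlphaScreen. Buffer was PBS pH 7.4 with 0.01% Tween-20. Incubations ran 30 min at room temperature, with 10 ug/mL donor/acceptor beads.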
L3MBTL1 block: L3MBTL1 (human) inhibition; AlphaScreen L3MBTL1–H3K9me1 peptide binding; 230,000 tested, 0.66% active; AID 485360; Potency, µM (doses to about 57.1 µM), for inactives: at the highest dose activity, negative = inhibition, most hits filed as inhibitors; further: on the % scale 0 is the no-effect control and ±100 the full control effect; nearly all actives have a fitted effect of over 60% in size
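AlphaScreen proximity signal between nickel-chelate acceptor and streptavidin donor beads (final 10 ug/mL) reports binding of 50 nM L3MBTL1 to 75 nM biotin-H3 K9me1 peptide; complex incubated with compounds 30 min at room temperature; cefsulodin titration as control.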
* = called active by the depositor; ? = inconclusive; . = no result shown; [ ] = another dose, or the depositor's remark. The call rests on the fitted dose curve; in most records, active means well fitted curve in the direction sought with a large enough effect; inconclusive means small, poorly fitted or top-dose-only effect, or another doubt; inactive means no such curve, though single readings can be large; an effect the other way counts as inactive or inconclusive. Potency means the concentration at half of the fitted maximal effect.

SMILES | JMJD2A Tudor inh | GLS inhibitor | G9a block | BAZ2B block | HP1b binding inh | L3MBTL1 block
Cc1cc(=O)[nH]c(SCC(=O)NC(c2ccccc2)c2ccccc2)n1 | -3% | -16% | -4% | . | 19% | 7%
O=C(CCCl)Nc1cccc2cccnc12 | 79µM* | . | . | . | 68% | .
O=C(c1cc(-c2cccc(O)c2)on1)N1CCCC1 | -9% | 3% | 50µM* | -1% | 10% | .
COc1ccc(N2CCN(c3ccc(NC(=O)NN)cc3)CC2)cc1 | ? | ? | 45µM* | -36% | -3% | -13%
Cc1ccccc1OCC(=O)Nc1sc2c(c1C(=O)OC(C)C)CCCC2 | -8% | -8% | ? | 1% | 16% | .
Cn1cc(C2=C(c3cn(CCCSC(=N)N)c4ccccc34)C(=O)NC2=O)c2ccccc21 | . | . | 7.9µM* | . | . | .
C#CCOCCOCCOCCNc1nc(N2CCN(C(=O)CCCCCCCCCCNC(=O)[C@H]([C@@H](C)CC)n3cc(CCCCN=C(N)N)nn3)CC2)nc(N2CCN(C(=O)CCCCCCCCCCNC(=O)[C@H](CCCCN)n3cc(C[C@@H](C)CC)nn3)CC2)n1 | . | . | 16%[2.33 µM] | 50µM* | . | -13%
CC(C)(C)OC(=O)N1CCC(c2cc(=O)n3[nH]cc(C(=O)NC4CCCC4)c3n2)CC1 | -17% | 6% | 56µM* | -1% | 41% | .
CN1CCN(c2ccccc2NC(=O)c2ccc(-c3ccc(Cl)cc3Cl)o2)CC1 | ? | 2% | 45µM* | ? | 4% | .
Cc1c(O)ccoc1=O | 28µM* | 20% | -122%[59 µM] | -21% | 32% | 10%
CCc1sc(C(=O)Nc2ncccc2C)cc1C | -14% | 38% | ? | -18% | -4% | .
COc1ccc(C2(CNC(=O)c3ccccc3[N+](=O)[O-])CCOCC2)cc1 | -12% | 1% | 40µM* | -7% | 42% | -11%
O=C(Cc1ccccc1F)Nc1cc(Cl)ccc1N1CCCC1 | -19% | 0% | 45µM* | -18% | 43% | .
COc1cc2c(=O)n(Cc3ccccc3Cl)c(=O)n(CC(=O)Nc3ccccc3)c2cc1OC | -11% | -7% | -24%[59 µM] | -14% | 23% | .
O=C(c1cc(-c2ccc(O)cc2)on1)N1CCN(c2ccc(F)cc2)CC1 | ? | 9% | . | ? | 9% | -14%
COc1ccccc1NS(=O)(=O)c1cc(NC(=O)C2CC2)ccc1N1CCOCC1 | . | . | 8.9µM* | -35% | . | 10%
Cn1c(C(=O)NCCN2CCc3ccccc3C2)cc2c(=O)n(C)c3ccccc3c21 | -29% | -12% | 45µM* | -23% | 31% | 9%
Cc1cc(Cl)ccc1NS(=O)(=O)c1ccc2c(c1)CC(C)N2C(=O)C1CCC1 (stereo not given) | -25% | 18% | 2%[59 µM] | -3% | 28% | .
Cc1nc(S(=O)(=O)N2CCN(c3cccc(Cl)c3)CC2)cn1C | -17% | -7% | -17%[59 µM] | -1% | 20%[57 µM] | .
CS(=O)(=O)N1N=C(c2ccco2)CC1c1ccccc1Cl (stereo not given) | -21% | 14% | -39% | -35% | 27% | -6%
O=C(C1CCC1)N1CCN(S(=O)(=O)c2ccc(F)cc2)CC1 | -10% | 1% | -4%[0.501 µM] | 79µM* | 24% | 28%
Clc1ccc(Cl)c(-c2nc(-c3ccncc3)no2)c1 | -7% | -10% | 27% | -2% | 26% | -21%
CN1CCN(c2ncc3nc(-c4ccc(Cl)cc4)c(=O)n(CCC#N)c3n2)CC1 | . | . | 4%[12.7 µM] | . | . | .
CCN(c1ccc(NS(=O)(=O)c2cc(Cl)ccc2Cl)cc1)C(C)C | 50µM* | 35% | 7.1µM* | 35µM* | ? | ?
Cc1ccc2oc3c(c(=O)c2c1)C(c1ccc(OCC(N)=O)cc1)N(Cc1ccc2c(c1)OCO2)C3=O (stereo not given) | 6% | 2% | 12%[59 µM] | 2% | 10% | .
CCOc1ccccc1-n1c(N)c(C(N)=O)sc1=S | -19% | 7% | 35µM* | -37% | -34% | -10%
